Only some compounds are listed: those with a hit (about 11% of all), similar ones and a draw of the others.
HEK293 tox: kills HEK 293 cells. 94,000 compounds, 6.6% hits. AID 1345083. HEK 293 viability, ATP luminescence (CellTiter-Glo), 48-72 h. Potency, µM (top dose mostly 115 µM), actives largely listed as inhibitors; also: nearly all actives have a fitted effect of over 60% in size
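Luminescence from cellular ATP, measured with CellTiter-Glo, indicates HEK 293 viability. Cells plated at 250 cells/well are treated with compound for 48 or 72 hr at 37 degree Celsius before reagent addition.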
hNpr1 antagonist: human Npr1 receptor antagonism; HEK293 hNpr1 GloSensor cGMP, ANP-stimulated luminescence; P16066; 76,000 compounds, 1.6% hits; Potency, µM (titrated, usually from 46.3 µM), hits mostly inhibitors; calls by dose curve; also: nearly all actives have a fitted effect of over 60% in size
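Compound pre-incubated 30 min at room temperature on GloSensor-loaded HEK293 cells stably carrying hNpr1 and the pGS-40F cGMP biosensor. Stimulation uses hNppA at 0.1 nM final; luminescence is taken at baseline and 20 min post-agonist.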
Luciferase inh: Photinus pyralis luciferase inhibition; purified P. pyralis luciferase, luminescence, biochemical; Potency, µM (top dose mostly 115 µM), hits mostly inhibitors; 76,000 compounds, 2.5% hits; also: nearly all actives have a fitted effect of over 65% in size
Target sequence (P08659 whole entry, looked up): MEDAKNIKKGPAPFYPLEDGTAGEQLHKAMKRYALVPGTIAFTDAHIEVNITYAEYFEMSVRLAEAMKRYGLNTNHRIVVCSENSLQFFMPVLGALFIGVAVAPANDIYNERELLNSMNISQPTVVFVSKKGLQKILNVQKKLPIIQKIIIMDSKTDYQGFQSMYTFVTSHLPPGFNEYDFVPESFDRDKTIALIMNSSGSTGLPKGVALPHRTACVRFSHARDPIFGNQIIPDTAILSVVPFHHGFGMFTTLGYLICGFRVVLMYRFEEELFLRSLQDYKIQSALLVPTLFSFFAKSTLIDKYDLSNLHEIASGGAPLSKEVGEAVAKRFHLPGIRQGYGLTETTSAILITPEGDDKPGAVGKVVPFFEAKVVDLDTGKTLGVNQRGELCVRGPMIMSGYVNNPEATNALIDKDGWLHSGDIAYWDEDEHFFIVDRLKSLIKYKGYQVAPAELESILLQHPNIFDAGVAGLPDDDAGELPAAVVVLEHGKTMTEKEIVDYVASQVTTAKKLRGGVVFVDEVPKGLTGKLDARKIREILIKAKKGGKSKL
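FLuc 10nM, D-luciferin 10uM, ATP 10uM, Mg acetate 10mM, Tris acetate pH 7.5, Tween/BSA; cpd qHTS; enzyme added last; CCD luminescence.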
3T3 cytotox: kills NIH 3T3 cells; NIH 3T3 viability, CellTiter-Glo ATP luminescence, 48-72 h; Potency, µM (doses to about 96.7 µM), usual class: inhibitors; 94,000 compounds, 4.3% hits; also: nearly all actives have a fitted effect of over 55% in size
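Viability of NIH 3T3 cells after 48 or 72 hr compound treatment at 37 °C was assessed by CellTiter-Glo, with luminescence imaged following a 10 min room-temperature step.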
Hits are given with their value; 0 = inactive; ? = inconclusive; - = not tested or not shown; ! = not confirmed by another sample. Unless noted, calls follow the shape of the dose curve; as a rule, active = well fitted curve in the direction sought with a large enough effect; inconclusive = small, poorly fitted or top-dose-only effect, or another doubt; inactive = no such curve, though single readings can be large; an effect the other way counts as inactive or inconclusive.

SMILES	HEK293 tox	hNpr1 antagonist	Luciferase inh	3T3 cytotox
O=C(OCc1ccccc1)N1CCOCC12CCN(Cc1ccccc1)CC2	25.1µM	0	0	?
Cc1ncoc1C(=O)NCC(=O)N1CCCCCNC(=O)CC1c1ccccc1 (stereo not drawn)	0	0	0	0
COc1cccc(CNC(=O)Cn2c(-c3ccccc3)nc(C)cc2=O)c1	?	0	0	0
COc1ccc(S(=O)(=O)N2CCC(n3cnnc3-c3ccccc3)CC2)cc1	0	0	0	0
C=CCn1cc2c3c(cccc31)[C@H](CC(C)C)N[C@H](C(=O)NCCCN1CCCC1=O)C2	39.8µM	0	0	?
COc1cc(NC(=O)Cn2nc3n(c2=O)CCCCC3)cc(OC)c1	0	0	0	0
O=C(c1ccccc1Cl)N1CCC2(CC1)CC(=O)N(c1ccccc1)c1ccccc1O2	79µM	0	0	?
CC(C)c1ccc(CC(=O)N2CCCc3ncc(C(=O)Nc4cccc(C(F)(F)F)c4)cc32)cc1	31.6µM	0	0	?
O=C(CCC1CCN(C(=O)c2ccccc2Cl)CC1)NC1CC1	0	0	0	0
O=C(NCc1ccccc1)c1noc(-c2ccc3c(c2)OCO3)n1	?	0	39.8µM	?
COc1ccc(CN(Cc2ccc(OC)cc2)[C@@H]2CO[C@H](CNC(=O)CC(C)(C)C)[C@H]2O)cc1	70.8µM	0	0	?
CC(C)c1noc(C2CCCN(C(=O)c3ccoc3)CCC(=O)NCC2)n1 (stereo not drawn)	0	0	0	0
Cc1ccc2nc(C3CCCN(CC4CCCC4)C3)[nH]c(=O)c2c1 (stereo not drawn)	70.8µM!	0	0	?
O=C(c1cc(C2CC2)[nH]n1)N(Cc1ccc2c(c1)OCO2)C1CC1	?	0	28µM	0
Cc1cnc(CC2CCN(C(=O)NCc3ccccc3)C2)n1CC1CC1 (stereo not drawn)	0	-	-	0
COCCNc1ncccc1-c1cc(-c2ccccc2)nc2c(C)noc12	?	0	0	?
CC(C)c1noc(C2Cc3ccccc3N2C(=O)Nc2ccc3c(c2)OCCO3)n1 (stereo not drawn)	?	0	16µM	?
Cc1cccc(C(=O)NC2CCCN(Cc3ccc(-c4cc(C)cc(C)c4)cc3)C2)c1 (stereo not drawn)	40µM	-	-	?
CNC(=O)CCn1ncc2cc(OCc3ccccc3-c3ccccc3OC)ccc21	?	0	39.8µM	89.1µM
C=CCOc1c(OC)ccc2c1CN(C1CCCC1)C(=O)CCN2CC(O)Cc1ccccc1 (stereo not drawn)	44.7µM	-	-	?
Cc1ccc2c(C(=O)N3CCN(CC(C)C)CC3)cc(NC(=O)C3CCC3)cc2n1	0	0	0	0
COc1cccc(C(=O)N(C)Cc2cccc(C(F)(F)F)c2)c1	89.1µM	0	0	?
CNC(=O)c1cccc(-c2cnc3[nH]cc(CC(=O)Nc4ccccc4Cl)c3c2)c1	89µM	0	?	?
COc1ccccc1Nc1ccnc(N2CCN(C(=O)c3ccccc3C)CC2)n1	44.7µM	-	-	?
CSc1ccc(-c2cccc(CN3CCC(NC(=O)c4ccc(Cl)cc4)CC3)c2)cc1	0	-	-	0
SMILES	HEK293 tox	hNpr1 antagonist	Luciferase inh	3T3 cytotox
CN(Cc1cccnc1)Cc1nc(C2(O)CCN(Cc3ccccc3C(F)(F)F)CC2)cs1	44.7µM	0	0	?
Cc1ccc(-c2cccc(CN3CCCC3C(=O)NCC(C)C)c2)cc1Cl (stereo not drawn)	39.8µM	-	-	35.5µM
O=C1OC[C@@H]2CCN(Cc3ccccc3Cl)Cc3ccc(F)cc3N12	71µM	0	0	0
CC(C)OCCCNC(=O)c1cc2cn(C(C)C)cc2s1	0	0	0	0
Cc1ccc(Nc2ccnc(N3CCCN(C(=O)Cc4cccc(Cl)c4)C3)n2)cc1	12.6µM	-	-	28.2µM
CCN1c2cc(C(=O)Nc3ccc(F)c(Cl)c3)ccc2C(=O)N2CCCCCC21 (stereo not drawn)	16µM	0	0	32µM
O=C(c1ccccc1)N1CCC2(CC1)CC(=O)N(c1ccccc1)c1ccccc1O2	0	0	0	0
CC(C)(C)NC(=O)C[C@@H]1CCNC[C@@H]1Cc1cc(-c2ccc(C(C)(C)C)cc2)on1	13µM	0	0	22µM
C[S+](=O)([O-])CCn1ncc2cc(OCc3cccc(-c4cccc(F)c4)c3)ccc21	?	40µM	?	?
O=C1[C@H]2CN(Cc3ccc(C(F)(F)F)cc3)C[C@H]2C(=O)N1CCc1ccccc1	35.5µM	0	0	22.4µM
CN1C[C@@H](NC(=O)Nc2ccccc2)C[C@H]1c1nc(Cc2ccccc2)no1	?	0	45µM	?
COc1ccc(-c2nc(CN3CC[C@H]4CC[C@@H](C3)N4)c(C)o2)c(OC)c1C	?	0	0	?
COc1ccc(-c2noc(-c3nc(-c4ccccn4)no3)n2)cc1	0	0	0	0
Cc1nnc(NC(=O)C2c3ccccc3C(=O)N(CC(C)C)C23CCCCC3)s1 (stereo not drawn)	0	0	0	0
CNC(=O)CCn1ncc2cc(OCc3ccccc3-c3ccccc3COC)ccc21	89.1µM	0	0	?
O=C(NC1CCc2nnc(C3CC3)n2CC1)C1CC=CCC1 (stereo not drawn)	0	0	0	0
COc1cccc(CNC(=O)C2CCN(C(=O)c3cc4c(=O)[nH]c(C)cn4n3)CC2)c1	0	0	0	0
O=C(c1ccc(F)cc1)N1CCC(OC2CCN(Cc3ccccc3)CC2)CC1	?	0	0	?
O=C(c1cccs1)N1CCC(Oc2ccccc2)C1 (stereo not drawn)	?	0	0	0
CC(=O)NC1CCCN(c2ccnc3ccnn23)C1 (stereo not drawn)	0	-	-	0
COC(=O)N1CCN(C(=O)c2ccc(-c3ccc(OC)nn3)cc2)CC1	0	-	-	0
COc1ccc(Nc2cnc3ccc(-c4ccc(F)cc4)nn23)cc1OC	?	0	?	?
CCc1c(C(=O)N2CCC(CO)(Cc3ccccc3)CC2)[nH]c2ccccc12	20µM	0	0	?
CN(Cc1ccccc1)Cc1cn([C@H]2CO[C@H]3[C@@H]2OC[C@@H]3NCc2ccccc2)nn1	?	0	0	?
COc1ccc(Nc2ccnc(N3CCC(NC(=O)C4CCCC4)CC3)n2)cc1	50µM	-	-	?
COc1ccccc1CN1Cc2cc(NC(=O)c3ccc([N+](=O)[O-])cc3)ccc2OC(C)C1=O (stereo not drawn)	?	0	0	?
CCOC(=O)C1=CN(CC(=O)N(CC)c2cccc(C)c2)S(=O)(=O)N=C1C	?	0	0	0
COc1cccc(-c2ccc(CN3CCCC3C(=O)N3CCC(C#N)CC3)cc2)c1 (stereo not drawn)	0	-	-	?
O=C(C1CCCN1Cc1ccc(-c2cncnc2)cc1)N1CCCC1 (stereo not drawn)	0	-	-	0

Assay outcomes (PubChem)
